# Measured values as given in PubChem BioAssay AID493005 (National Center for Advancing Translational Sciences (NCATS), 2010).
# Screen size: about 340,000 compounds; fewer than 10 were called active. The call rests on the fitted dose curve; in most records, active means well fitted inhibition curve with a large enough effect in the main read-out, with a control signal flat (not every such curve was filed as active); inconclusive means small, poorly fitted or top-dose-only effect, or effect the other way, or a change in a side signal; inactive means no such curve, though single readings can be large or run the other way. Not all results are given here.
# Biological target: Tumor susceptibility gene 101 protein (Homo sapiens) (UniProt Q99816)
# Sequence (Q99816 whole entry, looked up): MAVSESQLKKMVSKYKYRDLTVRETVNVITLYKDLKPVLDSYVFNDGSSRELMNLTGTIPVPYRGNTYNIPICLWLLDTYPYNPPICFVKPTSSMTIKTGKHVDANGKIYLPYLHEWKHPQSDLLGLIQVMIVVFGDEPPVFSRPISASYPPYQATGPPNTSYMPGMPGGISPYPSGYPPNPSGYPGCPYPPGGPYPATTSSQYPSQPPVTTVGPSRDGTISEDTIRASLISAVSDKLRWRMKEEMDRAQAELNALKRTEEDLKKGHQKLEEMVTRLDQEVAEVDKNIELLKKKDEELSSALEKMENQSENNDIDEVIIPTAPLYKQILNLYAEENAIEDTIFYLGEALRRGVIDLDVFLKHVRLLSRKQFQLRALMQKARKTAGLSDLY
# Assay: qHTS Assay for Iinhibitors of HIV-1 Budding by Blocking the Interaction of PTAP/TSG101
# Details: Fluorescence polarization, FITC-PTAP peptide / Tsg101 binding; series mostly up to 115 µM
# Text: NIH Molecular Libraries Probe Production Network [MLPCN] NIH Chemical Genomics Center [NCGC] MLPCN Grant: 1 R03 MH087464-01A1 PI Name: Dr. Eric Freed, NCI NCGC Assay Overview: Stages of the HIV-1 replication cycle, specifically virus assembly and release, provide underexploited targets for the development of novel antiviral inhibitors. The late stages of HIV-1 replication are mediated by the Gag precursor protein, Pr55Gag. Expression of Pr55Gag is both necessary and sufficient for the production of virus-like particles from Gag-expressing cells. The Gag protein hijacks key host proteins involved in endocytic machinery of the host cell to promote endosomal processing and viral budding. The budding process requires a direct interaction between a […] (PTAP) motif in the p6 domain of Gag and the cellular endosomal sorting protein known as Tsg101. In this way, the Gag PTAP motif promotes the host cells to recruit viral particles to the plasma membrane where the new viral particles are released, effectively turning the host cells into viral factories. A fluorescence anisotropy assay has been developed to quantitatively measure the PTAP-Tsg101 interaction which can be used to screen for inhibitors of this interaction.
# NCGC Assay Protocol Summary: Two uL of the Tsg101 binding domain in buffer (10 mM HEPES pH 7.5; 0.15 M NaCl, 0.01% Tween 20; 3 mM EDTA;0.1 mM TCEP) was dispensed into Greiner black MB 1536-well plates (final concentration 10 uM). Then, 23 nL of compounds or DMSO were delivered to each well using a pin tool. Finally, 2 uL of a FITC-labeled peptide containing the PTAP motif (1) in the same buffer was dispensed (50 nM final concentration) and the binding was allowed to proceed for 20 min. at r.t. Fluorescent polarization was determined using FITC excitation and polarized emission filters on a Perkin Elmer Viewlux. Keywords: Tsg101, PTAP, Gag, HIV, fluorescent polarization, MLSMR, MLPCN, NIH Roadmap, qHTS, NCGC
row,SMILES,outcome
1,Cc1nc2ccc(N)nc2nc1C,inactive
2,C/C(=N\NC(=O)OC(C)(C)C)c1ccc[nH]1,inactive
3,O=C(CCN1C(=O)[C@H]2CC=CC[C@H]2C1=O)NCc1nc(-c2ccccc2)no1,inactive
4,CCc1nnc(NC(=O)CSc2nnc(COc3ccc(C#N)cc3)n2-c2ccccc2)s1,inactive
5,CCN(CCn1cccn1)Cc1cn[nH]c1-c1ccc(OC)cc1F,inactive
6,CC1CN(Cc2nc3c(c(=O)n(C)c(=O)n3C)n2Cc2cccc(Cl)c2)CC(C)O1 (stereo not given),inactive
7,O=C(c1ccc(C(F)(F)F)cc1)C1CCCN(C(=O)c2csnn2)C1 (stereo not given),inactive
8,CN1CCC(N(C)C(=O)c2ccc(Cl)c(S(=O)(=O)Nc3ccc(Cl)cc3)c2)CC1,inactive
9,O=C(C[C@H]1C/C=C\C[C@@H](NC(=O)OCC2c3ccccc3-c3ccccc32)C(=O)O[C@@H](c2ccccc2)CNC1=O)N[C@H](CO)Cc1ccccc1,inactive
10,COc1cc(/C=C/c2ccc(/C=C/c3cc(OC)c(OC)c(OC)c3)cc2)cc(OC)c1OC,inactive
11,CCOC(=O)c1ccc2[nH]c3c(c2c1)CCCC3NC=O (stereo not given),inactive
12,CCN1CCN(C(=O)Cn2nc(C)n3c(cc4c(OC)cccc43)c2=O)CC1,inactive
13,O=C(NCc1nnc(SCC(=O)N2CCC(Cc3ccccc3)CC2)o1)c1ccco1,inactive
14,CCN(CC)S(=O)(=O)c1ccc2[nH]c(=O)cc(C(=O)N(C)C3CCS(=O)(=O)C3)c2c1 (stereo not given),inactive
15,O=C(C1CCCO1)N(c1ccc(F)cc1)C1C=CS(=O)(=O)C1 (stereo not given),inactive
16,O=C(NCc1ccccc1)c1cccc(NC(=O)C2CCCCC2)c1,inactive
17,c1ccc(-c2nccc(-c3ccc(-n4cnc5ccccc54)cc3)n2)nc1,inactive
18,CCC(C)Sc1nc(C)nc2c1c(=O)n(C)c(=O)n2C (stereo not given),inactive
19,CCN(CC)C(=O)CSc1nc2ccccc2n1CC(=O)N1CCN(c2ccccc2OC)CC1,inactive
20,CCOc1ccccc1NC(=S)C(=C([O-])c1ccc2c(c1)OCCO2)[n+]1ccc(CC)cc1,inactive
21,O=C(CSc1nnc(-c2cccs2)n1Cc1ccco1)c1ccc2c(c1)OCO2,inactive
22,COC(=O)c1ccc(NC(=O)CSc2nncc3ccc(OC)c(OC)c23)cc1,inactive

row,SMILES,outcome
1,Cc1noc(C)c1C(=O)NCCc1ccc(S(N)(=O)=O)cc1,inactive
2,O=C(CN1CCN(c2ccc(O)cc2)CC1)Nc1ccc(-c2ccccc2)cc1,inactive
3,CCN(C(=O)COC(=O)c1c(C)nn(-c2ccccc2)c1Cl)c1c(N)n(Cc2ccccc2)c(=O)[nH]c1=O,inactive
4,COc1cccc(-c2nn(-c3ccccc3)cc2/C=C(\C#N)C(=O)NCCCn2ccnc2)c1,inactive
5,Nc1c(-c2cccc(Cl)c2)cnn1-c1cccc([N+](=O)[O-])c1,inactive
6,COc1ccc(CN2C(=O)CC(Cc3ccc(C)cc3)C2=O)cc1OC (stereo not given),inactive
7,C/C(=N\N=C(N)N)c1ccc(Cl)cc1,inactive
8,CC(C)Oc1ccc(C2NC(=O)NC2=O)cc1 (stereo not given),inactive
9,COC(=O)C1(S(=O)(=O)C2(C(=O)OC)CCCC2)CCCC1,inactive
10,C=CCOC(=O)C1=C(C)N=C2SCCC(=O)N2C1/C=C/c1ccccc1OC (stereo not given),inactive
11,Cc1ccc(N(C(=O)CC2NC(=O)NC2=O)C2(C(=O)NC3CCCC3)CCCCC2)cc1 (stereo not given),inactive
12,O=S(=O)(NCCS(=O)(=O)N1CCN(c2ccccc2)CC1)c1ccc(F)cc1,inactive
13,Fc1ccc(-n2c(Cc3ccccc3)nnc2SCc2nc(-c3ccc(Cl)cc3)no2)cc1,inactive
14,N/C(=N\OC(=O)CCc1ccccc1)c1ccc(Cl)cc1,inactive
15,O=C(CN1CCN(Cc2ccccc2)CC1)NC(c1ccccc1)c1ccccc1,inactive
16,O=C(O)c1[nH]c2ccccc2c1C(c1cccc(O)c1)c1c(C(=O)O)[nH]c2ccccc12,inactive
17,COCCCNCC(=O)Nc1sc(C)c(C)c1C(=O)OC,inactive
18,CCn1c(SCC(=O)NC2=NCCS2)nnc1C(C)NC(=O)c1ccccc1F (stereo not given),inactive
19,Cc1ncc([N+](=O)[O-])n1CCOC(=O)c1ccc(Br)cc1,inactive
20,CC(C)(C)C(=O)Nc1cccc(-c2ccc[nH]2)n1,inactive
21,O=C(C/C(=N\NC(=O)c1ccccc1Br)C(F)(F)F)c1cccs1,inactive
22,COC(=O)[C@@]12CCCN1[C@H](c1ccc(-c3ccc(F)cc3)c(OC)c1)[C@H]1C(=O)N(C)C(=O)[C@H]12,inactive

row,SMILES,outcome
1,C=C1c2c(Cl)ccc(O)c2C(O)=C2C(=O)[C@]3(O)C(O)=C(C(N)=O)C(=O)[C@@H](N(C)C)[C@@H]3[C@@H](O)C12 (stereo not given in full),inactive
2,Cc1ccc(C)c(OCCC(=O)OCC(=O)NC(=O)NCc2ccccc2)c1,inactive
3,COc1ccc(NC(=O)CSc2ccc(-c3ccco3)nn2)c(OC)c1,inactive
4,COC(=O)[C@]1(C)CCC[C@@]2(C)C3CC[C@]4(OC(C)=O)C[C@@]3(CCC21)CC4=NO (stereo not given in full),inactive
5,COc1ccc(C(=O)CCc2ccccc2O)c(OC)c1,inactive
6,Cc1ccc(CNC(=O)CCC(=O)N2CC(C)Sc3ccccc32)cc1 (stereo not given),inactive
7,Cc1cc(C)cc(NC(=O)N2CCC(NC(=O)c3ccc(F)cc3)CC2)c1,inactive
8,Cc1ccc(CCCOC(=O)C[N+]2(C)CCCCC2)cc1,inactive
9,Cc1noc(C)c1S(=O)(=O)N1CCCC(C(=O)Nc2nccs2)C1 (stereo not given),inactive
10,CCCCNC1(C#N)CCN(Cc2ccccc2)CC1,inactive
11,O=C(NNC(=S)NCCCN1CCOCC1)c1ccncc1,inactive
12,CCOc1cc(CN2CCCC(CO)(Cc3ccc(F)cc3F)C2)ccc1OC (stereo not given),inactive
13,Cc1ccc2c(C)c(C(=O)N(C)CCC3CCCCO3)oc2c1C (stereo not given),inactive
14,CN(C)C(=O)c1ccc2c(c1)C1C3CCC(C3)C1C(c1ccccc1)N2 (stereo not given),inactive
15,O=C(CCC1CCCC1)N=C1SC2CS(=O)(=O)CC2N1Cc1ccccc1 (stereo not given),inactive
16,Cc1ccc(CN(N=Nc2nonc2N)c2nonc2N)c(C)c1,inactive
17,Cc1ccc(C(=O)O)cc1N1C(=O)CCCC1=O,inactive
18,Cc1ccc(CN2CCN(c3ccccc3Cl)CC2)o1,inactive
19,CCCC(=O)Nc1nnc(CC(=O)OCC)s1,inactive
20,COc1ccc(CCNCc2c(-c3ccccc3)n(C)c3ccccc23)cc1,inactive
21,COc1ccc(F)cc1S(=O)(=O)N1CCCCC1,inactive
